The values that follow come from PubChem BioAssay (Tox21).

In experiment [1] the target is Progesterone receptor (Homo sapiens) (UniProt P06401). In words: qHTS assay to identify small molecule agonists of the progesterone receptor (PR) signaling pathway (AID 1346784; calls by dose curve; note: nearly all actives have a fitted effect of over 30% in size). The procedure, abridged: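 The screen uses PR-UAS-bla HEK 293T cells in charcoal-stripped serum (2%). Compounds are applied for 16 hr at 37C after a 6 hr pre-incubation, and reporter activity is detected with a FRET beta-lactamase substrate after 2 hr at room temperature.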
Progesterone receptor (Homo sapiens), sequence (P06401 whole entry, looked up): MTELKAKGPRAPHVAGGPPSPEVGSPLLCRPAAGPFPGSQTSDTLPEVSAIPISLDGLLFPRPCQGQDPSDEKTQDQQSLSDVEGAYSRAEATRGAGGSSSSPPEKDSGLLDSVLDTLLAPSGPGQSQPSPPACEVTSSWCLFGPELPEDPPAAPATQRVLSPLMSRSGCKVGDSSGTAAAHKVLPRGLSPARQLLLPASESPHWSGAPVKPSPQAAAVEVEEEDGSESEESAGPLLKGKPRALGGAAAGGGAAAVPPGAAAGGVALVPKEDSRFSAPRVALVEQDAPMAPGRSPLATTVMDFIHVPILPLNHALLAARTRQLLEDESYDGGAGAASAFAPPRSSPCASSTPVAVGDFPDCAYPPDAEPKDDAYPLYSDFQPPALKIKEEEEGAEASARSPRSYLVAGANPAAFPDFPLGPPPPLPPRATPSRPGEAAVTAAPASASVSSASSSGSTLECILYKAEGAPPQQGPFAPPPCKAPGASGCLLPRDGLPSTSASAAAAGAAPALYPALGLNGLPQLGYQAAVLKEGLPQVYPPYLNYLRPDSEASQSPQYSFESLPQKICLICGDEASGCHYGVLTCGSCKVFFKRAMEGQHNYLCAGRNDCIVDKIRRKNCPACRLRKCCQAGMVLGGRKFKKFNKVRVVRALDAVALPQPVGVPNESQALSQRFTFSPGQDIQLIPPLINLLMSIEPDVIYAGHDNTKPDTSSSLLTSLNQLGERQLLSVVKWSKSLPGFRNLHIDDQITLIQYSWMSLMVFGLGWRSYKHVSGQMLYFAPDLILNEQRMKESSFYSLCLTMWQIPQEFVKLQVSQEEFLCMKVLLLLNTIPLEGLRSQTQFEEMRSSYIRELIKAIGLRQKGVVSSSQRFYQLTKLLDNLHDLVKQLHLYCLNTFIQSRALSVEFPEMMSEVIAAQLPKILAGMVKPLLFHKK

Experiment [2] has the same target. In words: qHTS assay to identify small molecule antagonists of the progesterone receptor (PR) signaling pathway (AID 1346795; active = well fitted inhibition curve with a large enough effect in the signal ratio in the repeat runs, not every such curve was filed as active; the % refers to the signal ratio; note: potency is the fitted concentration of half-maximal effect). The procedure, abridged:
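After 6 hr plating at 37C in 2% stripped-serum medium, PR-UAS-bla HEK293T cells got compounds, then 1 nM R5020. Sixteen hours later, LiveBLAzer substrate was applied for 2 hr at room temperature and fluorescence was recorded.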
Background: qHTS replaces the single test concentration by a dilution series.

The nature of experiment [3]: qHTS assay to identify small molecule antagonists of the progesterone receptor (PR) signaling pathway - cell viability counter screen (AID 1346798). Note: series mostly up to about 92 µM; nearly all actives have a fitted effect of over 50% in size. The procedure, abridged: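 Viability was determined by ATP-based luminescence (CellTiter-Glo) in PR-UAS-bla HEK293T cells cultured in 2% charcoal-stripped serum and incubated 16 hr with compounds under R5020 stimulation.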

A short description of experiment [4]: qHTS assay to identify small molecule agonists of the progesterone receptor (PR) signaling pathway - cell viability counter screen (AID 1346799; calls by dose curve; note: nearly all actives have a fitted effect of over 45% in size). In outline:
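Viability was scored by ATP luminescence (CellTiter-Glo, 30 min, room temperature) in the same wells used for the reporter readout, after 16 hr compound exposure of PR-UAS-bla HEK293T cells.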

Experiment [5] can be described thus: qHTS assay to identify small molecule antagonists of the TGF-beta/Smad signaling pathway - cell viability counter screen (AID 1346824). Note: nearly all actives have a fitted effect of over 50% in size. In outline: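 Cytotoxicity counter-screen run in the same wells as the beta-lactamase Smad reporter read: CellTiter-Glo luminescence after 30 min at room temperature. HEK 293T SBE-bla cells had 5 hr compound exposure at 37 C with TGF-beta1 (0.25 ng/mL stock).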

Experiment [6] in a line: qHTS assay to identify small molecule agonists of the TGF-beta/Smad signaling pathway (AID 1346859; active = well fitted activation curve with a large enough effect in the signal ratio in the repeat runs, not every such curve was filed as active; the % refers to the signal ratio; note: series mostly up to about 77 µM). The procedure, abridged:
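Dual-wavelength fluorescence (460/530 nm emission) quantified beta-lactamase expression under the Smad binding element in HEK 293T cells following 5 hr compound treatment at 37 C.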

A short description of experiment [7]: Caspase-3/7 induction in HepG2 cells by small molecules, qHTS assay (AID 1346978). Note: nearly all actives have a fitted effect of over 15% in size. In outline:
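Caspase-3/7 induction was measured by Caspase-Glo 3/7 luminescence (30 min, room temperature) after a 17 hr compound exposure of wild-type HepG2 cells seeded at 2,000 per well and pre-incubated 5 hr.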

Experiment [8] can be described thus: Caspase-3/7 induction in CHO-K1 cells by small molecules, qHTS cell viability counter screen (AID 1346979). Note: nearly all actives have a fitted effect of over 35% in size. Note: potency is the fitted concentration of half-maximal effect. In outline: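 Seeding: 1,500 CHO-K1 cells/well. Rest: 5hr, 37C. Treatment: compounds in DMSO, 16hr. Read: CellTiter-Fluor, 1hr, fluorescence.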
Experiment [9] can be described thus: Caspase-3/7 induction in CHO-K1 cells by small molecules, qHTS assay (AID 1346980). Note: nearly all actives have a fitted effect of over 15% in size. In outline:
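Luminescent Caspase-Glo 3/7 read (30min, room temperature) quantified apoptosis induction. Cells were wild-type CHO-K1, treated with compound for 17hr at 37 C and 5% CO2.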

Experiment [10] is described as follows: Caspase-3/7 induction in HepG2 cells by small molecules, qHTS cell viability counter screen (AID 1346981). Note: nearly all actives have a fitted effect of over 30% in size. Note: potency is the fitted concentration of half-maximal effect. The procedure, abridged:
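Counter screen for cytotoxicity: HepG2 exposed 16 hr to compounds, then CellTiter-Fluor viability signal (fluorescence, 1 hr reagent incubation).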

The target in experiment [11] is Nuclear receptor subfamily 1 group I member 2 (Homo sapiens) (UniProt O75469). In words: Human pregnane X receptor (PXR) small molecule agonists, qHTS assay (AID 1346982). Note: nearly all actives have a fitted effect of over 35% in size. Note: potency is the fitted concentration of half-maximal effect. In outline: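 Luminescence (ONE-Glo, 30 min RT) after 24 hr compound exposure of PXR-Luc HepG2 cells; cells rested 5 hr post-plating in 5% charcoal-stripped FBS medium.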
Nuclear receptor subfamily 1 group I member 2 (Homo sapiens), sequence (O75469 whole entry, looked up): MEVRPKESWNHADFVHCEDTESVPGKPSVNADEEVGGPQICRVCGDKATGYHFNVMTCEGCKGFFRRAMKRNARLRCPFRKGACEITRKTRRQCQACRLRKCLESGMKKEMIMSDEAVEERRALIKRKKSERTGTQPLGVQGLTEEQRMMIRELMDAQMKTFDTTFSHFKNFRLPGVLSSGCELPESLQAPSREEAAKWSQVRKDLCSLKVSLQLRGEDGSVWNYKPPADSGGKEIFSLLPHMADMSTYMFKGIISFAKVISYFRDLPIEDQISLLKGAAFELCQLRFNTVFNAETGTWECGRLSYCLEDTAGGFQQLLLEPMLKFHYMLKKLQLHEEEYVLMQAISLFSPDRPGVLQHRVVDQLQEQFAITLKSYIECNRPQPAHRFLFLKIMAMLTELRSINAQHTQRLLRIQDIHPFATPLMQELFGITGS
Experiment [12] deals with Cytochrome P450 2D6 (Homo sapiens) (UniProt P10635). In words: Cytochrome P450 Family 2 Subfamily D Member 6 (CYP2D6) small molecule antagonists: luciferase reporter qHTS assay (AID 1671196). Note: nearly all actives have a fitted effect of over 50% in size. Note: potency is the fitted concentration of half-maximal effect. The procedure, abridged:
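Inhibition of CYP2D6 was gauged by loss of luminescence, since light produced tracks the luciferin generated from a proluciferin substrate. A 10 min room-temperature preincubation preceded 1 h NADPH-supported turnover.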
(A reporter such as luciferase makes a cellular process visible.)

Experiment [13] deals with Cytochrome P450 2C19 (Homo sapiens) (UniProt P33261). In words: Cytochrome P450 Family 2 Subfamily C Member 19 (CYP2C19) small molecule antagonists: luciferase reporter qHTS assay (AID 1671197). Note: nearly all actives have a fitted effect of over 65% in size. Note: potency is the fitted concentration of half-maximal effect. The procedure, abridged:
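Enzyme-substrate mix with proluciferin substrate (P450-Glo CYP2C19 system) preincubated with compounds 10 min at room temperature; NADPH regeneration solution added, 37C for 1 h; detection reagent stops reaction, luminescence read after 20 min. Ketoconazole positive control.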

The target in experiment [14] is Thyrotropin-releasing hormone receptor (Homo sapiens) (UniProt P34981). In words: qHTS assay to identify small molecule antagonists of the thyrotropin-releasing hormone receptor (TRHR) signaling pathway (AID 1346877; active = well fitted inhibition curve with a large enough effect in the repeat runs, not every such curve was filed as active; note: series mostly up to about 51 µM). In outline:
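In this cell-based calcium flux format, HEK293 cells expressing TRHR received test compound for 5 min before the agonist TRH (1 nM final). Dye loading lasted 2 h at 37 °C.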

For experiment [15] the target is unchanged. In words: qHTS assay to identify small molecule agonists of the thyrotropin-releasing hormone receptor (TRHR) signaling pathway (AID 1346891; calls by dose curve; note: series mostly up to about 58 µM). The procedure, abridged: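 Kinetic fluorescence (3 min, 1 s intervals) reported intracellular calcium after compound transfer onto TRHR-Hek293 cells pre-loaded with dye for 2 h at 37 °C.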
Experiment [16] can be described thus: Human pregnane X receptor (PXR) small molecule agonists, qHTS cell viability counter screen (AID 1346977). Note: nearly all actives have a fitted effect of over 50% in size. In outline:
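HepG2 cells stably carrying the PXR-Luc reporter are cultured with 5% charcoal-stripped FBS and treated with compounds for 24hr. CellTiter-Fluor is added at 23hr and fluorescence is read after 1hr.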

The nature of experiment [17]: qHTS assay to identify small molecule agonists of the TGF-beta/Smad signaling pathway - cell viability counter screen (AID 1346829). Note: top concentration of the series differs between compounds; nearly all actives have a fitted effect of over 45% in size. The procedure, abridged: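 CellTiter-Glo luminescence readout; SBE-bla HEK 293T cells, overnight plating, compound 5 hr at 37 C/5% CO2, then bla substrate 2 hr RT, then CellTiter-Glo 30 min RT.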
For experiment [18], the target named is Nuclear receptor subfamily 1 group I member 2 (Rattus norvegicus) (UniProt Q9R1A7). In words: Rat pregnane X receptor (rPXR) activation by small molecules, qHTS assay (AID 1346983). Note: nearly all actives have a fitted effect of over 20% in size. To be noted: rPXR luciferase reporter cells, One-Glo luminescence, 24 h; stronger effect = higher value. The procedure, abridged: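 Luminescent readout (One-Glo luciferase, 30 min room temperature) followed 24 hr compound treatment at 37 C of rPXR cells plated 2,000 per well and preincubated 5hr; qHTS format with compounds delivered in DMSO.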
Nuclear receptor subfamily 1 group I member 2 (Rattus norvegicus), sequence (Q9R1A7 whole entry, looked up): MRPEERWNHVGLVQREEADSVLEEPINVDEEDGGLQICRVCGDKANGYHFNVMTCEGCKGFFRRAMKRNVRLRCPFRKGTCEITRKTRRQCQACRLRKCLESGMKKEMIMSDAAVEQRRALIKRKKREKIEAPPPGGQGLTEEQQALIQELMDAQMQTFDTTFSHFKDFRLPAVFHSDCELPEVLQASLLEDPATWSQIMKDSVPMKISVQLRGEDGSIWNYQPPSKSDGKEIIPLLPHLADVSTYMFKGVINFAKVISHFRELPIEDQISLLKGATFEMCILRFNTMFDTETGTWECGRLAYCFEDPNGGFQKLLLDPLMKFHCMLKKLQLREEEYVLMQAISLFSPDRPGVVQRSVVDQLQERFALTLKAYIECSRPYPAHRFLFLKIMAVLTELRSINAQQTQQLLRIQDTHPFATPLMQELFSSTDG

Several values for one entry are separate records, joined by “and”; a condition that tells them apart may be missing. Equal entries are not always repeated. Records with an inconclusive call do not appear. The source holds several records for some structures; these can differ, active in one and inactive in another. Activity calls are given as the source filed them. Unless noted, calls come from the whole dose curve; as a rule, active = well fitted curve in the direction sought with a large enough effect in the repeat runs; inconclusive = weak or mixed curves; inactive = no such curve, though single readings can be large; an effect the other way counts as inactive or inconclusive.
% is set by controls: 0 for no effect and ±100 for the full control effect.

Cytochrome P450 2C19 (Homo sapiens), sequence (P33261 whole entry, looked up): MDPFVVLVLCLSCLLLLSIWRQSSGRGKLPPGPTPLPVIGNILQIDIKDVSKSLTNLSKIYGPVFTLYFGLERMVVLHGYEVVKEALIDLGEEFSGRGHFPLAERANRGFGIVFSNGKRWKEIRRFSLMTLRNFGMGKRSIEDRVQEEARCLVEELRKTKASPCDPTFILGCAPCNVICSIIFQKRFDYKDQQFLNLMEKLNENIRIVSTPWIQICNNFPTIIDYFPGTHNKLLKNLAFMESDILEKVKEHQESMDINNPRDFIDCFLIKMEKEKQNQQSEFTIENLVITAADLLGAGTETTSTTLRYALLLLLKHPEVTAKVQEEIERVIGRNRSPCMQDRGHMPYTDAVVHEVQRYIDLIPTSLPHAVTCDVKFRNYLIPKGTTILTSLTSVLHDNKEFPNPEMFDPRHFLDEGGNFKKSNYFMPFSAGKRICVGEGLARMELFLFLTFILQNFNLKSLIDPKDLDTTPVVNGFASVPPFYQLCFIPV
Thyrotropin-releasing hormone receptor (Homo sapiens), sequence (P34981 whole entry, looked up): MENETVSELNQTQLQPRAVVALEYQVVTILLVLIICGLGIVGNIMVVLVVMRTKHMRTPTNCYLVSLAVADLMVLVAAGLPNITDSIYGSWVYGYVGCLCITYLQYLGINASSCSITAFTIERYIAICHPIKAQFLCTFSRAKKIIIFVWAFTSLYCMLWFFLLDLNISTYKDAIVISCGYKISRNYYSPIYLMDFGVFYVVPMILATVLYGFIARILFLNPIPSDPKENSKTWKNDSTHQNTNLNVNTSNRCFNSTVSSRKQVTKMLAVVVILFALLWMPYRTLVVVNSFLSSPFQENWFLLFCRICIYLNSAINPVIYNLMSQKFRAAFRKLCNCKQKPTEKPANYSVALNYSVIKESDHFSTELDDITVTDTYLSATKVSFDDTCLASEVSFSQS
Cytochrome P450 2D6 (Homo sapiens), sequence (P10635 whole entry, looked up): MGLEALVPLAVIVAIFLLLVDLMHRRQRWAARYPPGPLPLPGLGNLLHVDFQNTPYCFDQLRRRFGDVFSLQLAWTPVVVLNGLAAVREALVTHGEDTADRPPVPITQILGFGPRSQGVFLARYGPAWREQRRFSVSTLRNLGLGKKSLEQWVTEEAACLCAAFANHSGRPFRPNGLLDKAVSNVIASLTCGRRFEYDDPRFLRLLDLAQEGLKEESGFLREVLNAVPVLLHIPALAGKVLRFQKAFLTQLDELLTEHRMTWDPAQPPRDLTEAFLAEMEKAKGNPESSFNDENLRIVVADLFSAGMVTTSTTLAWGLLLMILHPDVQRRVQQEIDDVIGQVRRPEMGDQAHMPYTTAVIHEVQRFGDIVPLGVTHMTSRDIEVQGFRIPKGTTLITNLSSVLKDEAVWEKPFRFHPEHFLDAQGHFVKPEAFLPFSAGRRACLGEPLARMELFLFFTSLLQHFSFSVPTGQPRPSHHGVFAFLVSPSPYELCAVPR

Take `O=C1O[C@H]([C@H](O)CO)C(O)=C1O`: the Potency entry in experiment [1], in experiment [2], in [3], in experiment [4], in experiment [5] and in experiment [6] was “inactive” each time. For the same compound, the Potency entry in experiment [7], in experiment [8], in [9], in experiment [10], in experiment [11] and in [12] was “inactive” throughout. Moreover, in experiment [13], the Potency result is “inactive”.

As for `Oc1ccc(Cc2ccccc2O)cc1`, the Potency entry in experiment [1], in experiment [4], in [5], in experiment [6], in [14] and in experiment [7] was “inactive” throughout. In addition, the Potency entry in [8], in experiment [9], in experiment [10] and in experiment [12] was “inactive” each time. The Potency in experiment [2] is 43.8 µM (active) and 48.6 µM (active); in experiment [11] it was 61.9 µM (active); in [13], 36 µM (active) and 39.9 µM (active). In addition, the compound was called inactive in [15].

Turning to `Nc1cccc(C(F)(F)F)c1`, the Potency result in experiment [1], in experiment [2], in experiment [3], in experiment [4], in experiment [5] and in experiment [6] was “inactive” each time. Further, the Potency result in experiment [14], in experiment [16], in experiment [7], in experiment [8], in experiment [9] and in experiment [10] was “inactive” throughout. The Potency entry in experiment [11], in experiment [12] and in [13] was “inactive” in each case. In [15], the outcome was inactive.

Consider `CC(=O)OC/C=C(\C)CCC=C(C)C`, for which the Potency entry in experiment [1], in [2], in experiment [3], in experiment [5], in experiment [17] and in experiment [6] was “inactive” each time. Also, the Potency result in [7], in experiment [8], in experiment [9], in experiment [10], in experiment [11] and in experiment [12] was “inactive” each time. The Potency entry in experiment [13] was “inactive and 39.9 µM (active)”.

As to `O=c1n(CCCN2CCN(c3cccc(Cl)c3)CC2)nc2ccccn12`, the Potency entry in experiment [1], in [2], in experiment [3], in experiment [4], in experiment [5] and in experiment [6] was “inactive” each time. Also, the Potency result in experiment [16], in experiment [7], in experiment [8], in [9] and in experiment [10] was “inactive” each time. Moreover, the max activation in [18] is -1.08% (inactive).

Take `CC(C)=CCC/C(C)=C/C=O`: the Potency entry in experiment [1], in [2], in [3], in [4], in experiment [5] and in [6] was “inactive” each time. Besides, the Potency entry in experiment [16], in [7], in experiment [8], in experiment [9], in experiment [10] and in experiment [11] was “inactive” in each case. Moreover, the Potency result in [12] and in [13] was “inactive” each time.

For the compound `O=C(c1ccccc1)c1ccc(O)c(O)c1O`, the Potency result in experiment [1], in [3], in [4], in experiment [5], in experiment [17] and in experiment [6] was “inactive” throughout. The Potency entry in experiment [14], in experiment [7] and in [9] was “inactive” each time. The compound was classed as inactive in [15]. Further, the Potency was 69.1 µM (active) and 61.1 µM (active) in experiment [8]; 61.6 µM (active) in experiment [10]; 54.9 µM (active) in [11]; 63.8 µM (active) in [12]; 80.4 µM (active) and 63.3 µM (active) in experiment [13].
